Source: the supplement of paper PMC7411054
Where a name gives a salt, the structure may show the parent alone.

Key:
Settings in all cases: treatment time: 24 h
[1] = system: A549-CANX-COX4; experiment: phenotypically active (imaging signature differs from DMSO and reproducible) at any of 0.3-9 uM (binary (1 = active, 0 = inactive)); higher = active
How it was run: (§1)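 Live-cell features were measured per well and normalised to solvent control wells after fifteen gene-edited A549, HepG2 and WPMY1 reporter lines had been treated for 24 h at 0.3, 1, 3 or 9 µM in four wells each. A condition was deviating when ≥3 of 4 wells sat beyond the 95th percentile of control Euclidean distances. It was reproducible when the median replicate Pearson correlation exceeded the 95th percentile of non-replicates. Phenotypic activity demanded both.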

[2] = system: A549-TP53BP1-CLTA; experiment: as above
How it was run: as §1

[3] = system: HepG2-ACTB-RAB5A; experiment: as above
How it was run: as §1

[4] = system: HepG2-CANX-COX4; experiment: as above
How it was run: as §1

[5] = system: HepG2-GM130-SQSTM1; experiment: as above
How it was run: as §1

[6] = system: HepG2-TP53BP1-CLTA; experiment: as above
How it was run: as §1

[7] = system: HepG2-TUBA1B-RELA; experiment: as above
How it was run: as §1

[8] = system: WPMY1-ACTB-RAB5A; experiment: as above
How it was run: as §1

[9] = system: WPMY1-CANX-COX4; experiment: as above
How it was run: as §1

[10] = system: WPMY1-GM130-SQSTM1; experiment: as above
How it was run: as §1

[11] = system: WPMY1-TP53BP1-CLTA; experiment: as above
How it was run: as §1

[12] = system: WPMY1-TUBA1B-RELA; experiment: as above
How it was run: as §1

[13] = system: A549-GM130-SQSTM1; experiment: as above
How it was run: as §1

[14] = system: A549-ACTB-RAB5A; experiment: as above
How it was run: as §1

[15] = system: A549-TUBA1B-RELA; experiment: as above
How it was run: as §1

[16] = system: WPMY1-GM130-SQSTM1; experiment: lowest phenotypically active concentration; higher = less potent
How it was run: as §1

[17] = system: WPMY1-TP53BP1-CLTA; experiment: as above
How it was run: as §1

[18] = system: WPMY1-ACTB-RAB5A; experiment: as above
How it was run: as §1

[19] = system: HepG2-GM130-SQSTM1; experiment: as above
How it was run: as §1

[20] = system: WPMY1-CANX-COX4; experiment: as above
How it was run: as §1

Compound | phenotypically active [1] | phenotypically active [2] | phenotypically active [3] | phenotypically active [4] | phenotypically active [5] | phenotypically active [6] | phenotypically active [7] | phenotypically active [8] | phenotypically active [9] | phenotypically active [10] | phenotypically active [11] | phenotypically active [12] | phenotypically active [13] | phenotypically active [14] | phenotypically active [15] | lowest phenotypically active concentration [16] | lowest phenotypically active concentration [17] | lowest phenotypically active concentration [18] | lowest phenotypically active concentration [19] | lowest phenotypically active concentration [20]
CNC(=O)c1c(-c2ccc(F)cc2)oc2cc(N(CCO)S(C)(=O)=O)c(C3CC3)cc12 [nesbuvir] | 0 (inactive) | 0 (inactive) | 0 (inactive) | 0 (inactive) | 0 (inactive) | 0 (inactive) | 0 (inactive) | 0 (inactive) | 0 (inactive) | 0 (inactive) | 0 (inactive) | 0 (inactive) |  |  |  |  |  |  |  | 
C[C@@H](Oc1cc(-c2cnn(C3CCNCC3)c2)cnc1N)c1c(Cl)ccc(F)c1Cl [Crizotinib] | 1 (active) | 1 (active) | 1 (active) | 1 (active) |  | 1 (active) | 1 (active) | 1 (active) | 1 (active) | 1 (active) | 1 (active) | 1 (active) | 1 (active) |  |  |  |  |  |  | 
Cc1cnc(NC(=O)C2=C(O)c3ccccc3S(=O)(=O)N2C)s1 [meloxicam] | 0 (inactive) |  | 0 (inactive) | 0 (inactive) | 0 (inactive) |  | 0 (inactive) | 0 (inactive) | 0 (inactive) | 0 (inactive) |  | 0 (inactive) | 0 (inactive) | 0 (inactive) | 0 (inactive) |  |  |  |  | 
CN(CCOc1ccc(NS(C)(=O)=O)cc1)CCc1ccc(NS(C)(=O)=O)cc1 [dofetilide] | 0 (inactive) |  | 0 (inactive) | 0 (inactive) | 0 (inactive) |  | 0 (inactive) | 0 (inactive) | 0 (inactive) | 0 (inactive) |  | 0 (inactive) | 0 (inactive) | 0 (inactive) | 0 (inactive) |  |  |  |  | 
Cc1ccc(NC(=O)c2ccc(CN3CCN(C)CC3)cc2)cc1Nc1nccc(-c2cccnc2)n1 [Imatinib mesylate] | 1 (active) |  | 1 (active) | 1 (active) |  |  | 1 (active) | 1 (active) | 1 (active) | 1 (active) |  | 1 (active) | 1 (active) |  |  |  |  |  |  | 
C=C[C@H]1CN2CC[C@H]1C[C@@H]2[C@@H](O)c1ccnc2ccc(OC)cc12 [Quinidine hydrochloride monohydrate] | 0 (inactive) |  | 0 (inactive) | 0 (inactive) | 0 (inactive) |  | 0 (inactive) | 0 (inactive) | 0 (inactive) | 0 (inactive) |  | 0 (inactive) | 0 (inactive) | 0 (inactive) | 0 (inactive) |  |  |  |  | 
NC(=O)c1sc2c([N+](=O)[O-])cc(C(F)(F)F)cc2[n+]1[O-] [Cyclapolin 9] | 0 (inactive) | 0 (inactive) | 0 (inactive) | 0 (inactive) | 0 (inactive) | 0 (inactive) | 0 (inactive) | 0 (inactive) | 0 (inactive) | 1 (active) | 0 (inactive) | 1 (active) | 0 (inactive) | 0 (inactive) | 0 (inactive) | 9 µM |  |  |  | 
CCCCc1c(O)n(-c2ccccc2)n(-c2ccccc2)c1=O [phenylbutazone] | 0 (inactive) | 0 (inactive) | 0 (inactive) | 0 (inactive) | 0 (inactive) | 0 (inactive) | 0 (inactive) | 0 (inactive) | 0 (inactive) | 1 (active) | 0 (inactive) | 0 (inactive) | 0 (inactive) | 0 (inactive) | 0 (inactive) | ≤ 0.3 µM |  |  |  | 
O=C(O)/C(Cc1ccccc1[N+](=O)[O-])=N\Nc1nc(-c2ccc(Cl)c(Cl)c2)cs1 | 0 (inactive) | 0 (inactive) | 0 (inactive) | 0 (inactive) | 0 (inactive) | 0 (inactive) | 0 (inactive) | 0 (inactive) | 0 (inactive) | 0 (inactive) | 1 (active) | 0 (inactive) | 0 (inactive) | 0 (inactive) | 0 (inactive) |  | 9 µM |  |  | 
Cc1cc(C(C)(C)C)c(O)c(C)c1CC1=NCCN1 [oxymetazoline] | 0 (inactive) | 0 (inactive) | 0 (inactive) | 0 (inactive) | 0 (inactive) | 0 (inactive) | 0 (inactive) | 0 (inactive) | 0 (inactive) | 1 (active) | 0 (inactive) | 0 (inactive) |  |  |  | 3 µM |  |  |  | 
CC(CCc1ccccc1)NCC(O)c1ccc(O)c(C(N)=O)c1 (configuration not stated) [labetalol] | 0 (inactive) | 0 (inactive) | 0 (inactive) | 0 (inactive) | 0 (inactive) | 0 (inactive) | 0 (inactive) | 0 (inactive) | 0 (inactive) | 0 (inactive) | 0 (inactive) | 0 (inactive) |  |  |  |  |  |  |  | 
NCCNS(=O)(=O)c1cccc2cnccc12 [H-9 dihydrochloride] | 0 (inactive) | 0 (inactive) | 0 (inactive) | 0 (inactive) | 0 (inactive) | 0 (inactive) | 0 (inactive) | 1 (active) | 0 (inactive) | 0 (inactive) | 0 (inactive) | 0 (inactive) |  |  |  |  |  | 9 µM |  | 
Nc1ccn([C@@H]2O[C@H](CO)[C@@H](O)C2(F)F)c(=O)n1 [gemcitabine] | 1 (active) | 1 (active) | 1 (active) | 1 (active) | 1 (active) | 1 (active) | 1 (active) | 1 (active) | 1 (active) | 1 (active) | 1 (active) | 1 (active) |  |  |  | ≤ 0.3 µM | ≤ 0.3 µM | ≤ 0.3 µM | ≤ 0.3 µM | ≤ 0.3 µM
